Records with an inconclusive call do not appear. A call without a number means that no potency is given here. Unmarked numbers belong to inactive results. The source made the active and inactive calls. Calls come from the whole dose curve; as a rule, active = well fitted curve in the direction sought with a large enough effect; inconclusive = small, poorly fitted or top-dose-only effect, or another doubt; inactive = no such curve, though single readings can be large; an effect the other way counts as inactive or inconclusive.
biological target: Cellular tumor antigen p53 (Homo sapiens) (UniProt P04637); test: Primary qHTS for small molecule compounds that upregulate eGFP-tagged delta133p53alpha (in N-terminal) cells. (AID 2060322); conditions: NCI-H358 eGFP-delta133p53alpha fluorescence, 24 h; activation: hits give high values;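 note: cells pre-induced with doxycycline then dosed without doxycycline; nearly all actives have a fitted effect of over 75% in size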
Sequence (P04637 whole entry, looked up): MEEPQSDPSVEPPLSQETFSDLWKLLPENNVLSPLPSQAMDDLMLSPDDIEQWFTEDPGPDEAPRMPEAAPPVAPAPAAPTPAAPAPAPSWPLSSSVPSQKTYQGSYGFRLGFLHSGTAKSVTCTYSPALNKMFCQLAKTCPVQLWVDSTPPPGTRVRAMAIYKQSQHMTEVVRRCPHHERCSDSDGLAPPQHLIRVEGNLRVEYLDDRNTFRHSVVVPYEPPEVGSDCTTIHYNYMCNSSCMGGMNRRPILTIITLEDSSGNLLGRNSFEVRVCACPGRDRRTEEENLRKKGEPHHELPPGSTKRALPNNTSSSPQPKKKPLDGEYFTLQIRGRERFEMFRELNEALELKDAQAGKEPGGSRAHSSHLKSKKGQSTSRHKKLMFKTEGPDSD
Summary of the method: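 NCI-H358 cells pre-induced 24 h with 10 ng/ml doxycycline for eGFP-delta133p53alpha, plated dox-free and exposed 24 h at 37C to titrated compounds. Fixed, Hoechst-stained; gated GFP peak intensity by laser scanning cytometry, normalized to DMSO (0%) and 57.5 uM 5-azacytidine (100%).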

Structure (SMILES) | activation [%]
C[C@@]1(O)[C@H](O)[C@@H](CO)O[C@H]1n1cnc2c(=O)[nH]c(N)nc21 | -12.3
CC1=CC[C@@]2(C)CC[C@@](O)(C(C)C)[C@@H]2[C@@H](O)C1 | 11.5
COC1=CC(=O)C[C@@H](C)[C@]12Oc1cc(OC)cc(OC)c1C2=O | 4.58
C[C@@H]1O[C@@H](O[C@@H]2[C@@H](O)[C@H](O[C@@H]3[C@@H](O)[C@@H](O)[C@H](O[C@H]4[C@H](OC(=O)[C@]56CCC(C)(C)C[C@H]5C5=CCC7[C@@]8(C)C[C@H](O)[C@H](O[C@@H]9O[C@H](C(=O)O)[C@@H](O)[C@H](O)[C@H]9O)[C@@](C)(CO)C8[C@H](O)C[C@@]7(C)[C@]5(C)C[C@H]6O)O[C@@H](CO)[C@@H]4O)O[C@H]3C)OC[C@H]2O)[C@H](O)[C@H](O)[C@H]1O (stereo partly drawn) | 12.2
CCn1cc(C2=NOC(C(=O)Nc3c(C)n(C)n(-c4ccccc4)c3=O)C2)c(C)n1 (stereo not drawn) | 9
COC(=O)c1cc(Br)cnc1N1CCC(NC2CCCCC2)C(O)C1 (stereo not drawn) | -10.3
C[C@@H]1O[C@@H](O[C@@H]2[C@@H](O)[C@H](O[C@@H]3[C@@H](O)[C@@H](O)[C@H](O[C@H]4[C@H](OC(=O)[C@]56CCC(C)(C)C[C@H]5C5=CCC7[C@@]8(C)C[C@H](O)[C@H](O[C@@H]9O[C@H](C(=O)O)[C@@H](O)[C@H](O)[C@H]9O)[C@@](C)(CO)C8[C@H](O)C[C@@]7(C)[C@]5(C)CC6)OC[C@H](O)[C@@H]4O)O[C@H]3C)OC[C@H]2O)[C@H](O)[C@H](O)[C@H]1O (stereo partly drawn) | -0.763
CC1CCC2(NC1)OC1CC3C4CC=C5CC(O[C@@H]6O[C@H](CO)[C@@H](O[C@@H]7O[C@@H](C)[C@H](O)[C@@H](O)[C@H]7O)[C@H](O)[C@H]6O[C@@H]6O[C@@H](C)[C@H](O)[C@@H](O)[C@H]6O)CCC5(C)C4CCC3(C)C1C2C (stereo partly drawn) | 16.8

biological target: Aldehyde dehydrogenase, mitochondrial (Homo sapiens) (UniProt P05091); test: qHTS for Inhibitors of the Aldehyde Dehydrogenase Family (ALDH2) Primary screen (AID 2061308); conditions: ALDH2 enzyme inhibition qHTS, 1536-well; series mostly up to 56 µM; note: nearly all actives have a fitted effect of over 55% in size

Structure (SMILES) | Potency | activity change, negative = inhibition
CC(C)=CC1C[C@](C)(O)[C@@H]2[C@H]3CCC4[C@@]5(C)CC[C@H](O[C@@H]6OC[C@H](O)[C@H](O[C@@H]7O[C@H](CO[C@@H]8O[C@H](CO)[C@@H](O)[C@H](O)[C@H]8O)[C@@H](O)[C@H](O)[C@H]7O)[C@H]6O[C@@H]6O[C@@H](C)[C@H](O)[C@@H](O)[C@H]6O)C(C)(C)[C@@H]5CC[C@@]4(C)[C@@]34CO[C@@]2(C4)O1 (stereo partly drawn) | inactive | –
CC1(C)C[C@H]2C3=CCC4[C@@]5(C)CC[C@H](O[C@H]6O[C@H](C(=O)O)[C@@H](O)[C@H](O)[C@H]6O[C@H]6O[C@H](CO)[C@@H](O)[C@H](O)[C@H]6O[C@@H]6O[C@H](CO)[C@@H](O)[C@H](O)[C@H]6O)[C@](C)(CO)C5CC[C@@]4(C)[C@]3(C)CC[C@@]2(C)[C@H](O[C@@H]2OC[C@H](O)[C@H](OC3O[C@H](CO)[C@@H](O)[C@H](O)[C@H]3O)[C@H]2O)[C@@H]1O (stereo partly drawn) | – | 2.01% [at 11.2 µM]
CC/C=C\CC1C(=O)C=CC1(CCCCC1CCC(=O)O1)OC(C)=O (stereo not drawn) | inactive | –
C=C1CCC[C@]2(C)CC[C@@H](C(=C)C(=O)O)[C@H](O)[C@@H]12 | inactive | –
C=CCc1ccc(O[C@@H]2O[C@H](CO[C@@H]3O[C@@H](C)[C@H](O)[C@@H](O)[C@H]3O)[C@@H](O)[C@H](O)[C@H]2O)cc1 | inactive | –
CC(=O)N[C@H]1[C@H](O[C@H]2CC[C@@]3(C)C(CC[C@]4(C)C3CC=C3C5CC(C)(C)CC[C@]5(C(=O)O)C(O)C[C@]34C)C2(C)C)O[C@H](CO[C@@H]2O[C@H](C)[C@H](O)[C@H](O)[C@H]2O[C@@H]2OC[C@@H](O)[C@H](O)[C@H]2O)[C@@H](O)[C@@H]1O (stereo partly drawn) | inactive | –
C[C@@H]1CCO[C@H]2Cn3cc(C(=O)NCc4ccc(F)cc4F)c(=O)c(O)c3C(=O)N12 | inactive | –
Cc1ccccc1NC(=O)Nc1ccc(CC(=O)N(C)[C@@H](CC(C)C)C(=O)NCC[C@H](NC(=O)[C@@H]2CCCN2S(=O)(=O)c2cc(Cl)cc(Cl)c2)C(=O)O)cc1 | inactive | –
C1=Cc2ccccc2C(=C2CCN(CCCCc3nn[nH]n3)CC2)c2ccccc21 | inactive | –
O=C(c1ccccn1)N(Cc1cccs1)C1(C(=O)NC2CCCCC2)CCCCC1 | inactive | –
CC(=O)O[C@@H]1[C@@H](OC(C)=O)[C@H](C)O[C@@H](O[C@H]2[C@@H]3C=CO[C@@H](O[C@@H]4O[C@H](CO)[C@@H](O)[C@H](O)[C@H]4O)[C@@H]3[C@@]3(CO)O[C@@H]23)[C@@H]1OC(=O)/C=C/c1ccccc1 | inactive | –
C=C1CCC2[C@](C)(CCC[C@@]2(C)C=O)[C@H]1CC/C(C)=C/CO (stereo partly drawn) | inactive | –
C=C1C(=O)O[C@@H]2/C=C(\C)CC/C=C(\C)CC[C@@H]12 | inactive | –
CC1C(=O)CC2C3CCC(C(=O)O)C12CC3(C)CO (stereo not drawn) | inactive | –
COC1CC(OC2CCC3(C)C(=CCC4C3C(OC(C)=O)C(OC(=O)/C=C/c3ccccc3)C3(C)C(C(C)O)CCC43O)C2)OC(C)C1OC1CC(OC)C(OC2OC(C)C(OC3OC(CO)C(O)C(O)C3O)C(OC)C2O)C(C)O1 (stereo not drawn) | – | 13.8% [at 11.2 µM]
CC(=O)O[C@H](C[C@@H](C)[C@H]1C(=O)[C@H](O)[C@@]2(C)[C@@H]3CCC4C(C)(C)[C@@H](O[C@@H]5OC[C@H](O)[C@H](O)[C@H]5O)CC[C@@]45C[C@@]35CC[C@]12C)[C@@H]1OC1(C)C (stereo partly drawn) | inactive | –
CC(=O)O[C@@H]1C[C@@]2(C)C(CC[C@]3(C)C2CC=C2C4CC(C)(C)CC[C@]4(C(=O)O)CC[C@]23C)C(C)(C)[C@H]1O (stereo partly drawn) | inactive | –
C[C@H]1CC[C@@]2(OC1)O[C@H]1CC3C4CC[C@H]5C[C@@H](O)CC[C@]5(C)C4CC(=O)[C@]3(C)[C@H]1[C@@H]2C (stereo partly drawn) | inactive | –
CC1CCC2(C(=O)O)CCC3(C)C(=CCC4C5(C)CCC(O)C(C)(C(=O)O)C5CCC43C)C2C1(C)O (stereo not drawn) | inactive | –
COc1c2ccoc2cc2oc(CO[C@@H]3O[C@H](CO)[C@@H](O)[C@H](O)[C@H]3O)cc(=O)c12 | inactive | –

Structure (SMILES) | Potency | activity change, negative = inhibition
C#C[C@]1(OC(C)=O)CC[C@H]2[C@@H]3CCC4=C[C@@H](OC(C)=O)CC[C@@H]4[C@H]3CC[C@@]21C | inactive | –
CC1(C)CCC2(C(=O)O)CCC3(C)C(=CCC4C5(C)CCC(O)C(C)(CO)C5C(O)CC43C)C2C1 (stereo not drawn) | inactive | –
COC(=O)C1=CO[C@@H](O[C@@H]2O[C@H](CO)[C@@H](O)[C@H](O)[C@H]2O)[C@@H]2[C@@H](C(=O)O)CC[C@H]12 | inactive | –
COC1CCCC/C(C)=C/C2C=C(C)C(C)C3C(CC(C)C)NC(=O)C23C(=O)C1 (stereo not drawn) | inactive | –
COCC1OC(OC(C)(C)C2CCC3(C)C=C(C4CCC5C4(C)CC(O)C4OC(C(C)(C)O)CCC45C)CCC3O2)C(NC(C)=O)C(O)C1O (stereo not drawn) | inactive | –
O=S(=O)(Nc1ccc(C(O)(C(F)(F)F)C(F)(F)F)cc1)c1cccs1 | inactive | –
CC(=O)OC[C@]12[C@@H](OC(=O)c3ccoc3)C[C@@H]3[C@@H](OC(C)=O)[C@]1(OC3(C)C)[C@@](C)(O)C[C@H](OC(=O)c1ccoc1)[C@@H]2OC(=O)c1ccoc1 | inactive | –
CC(=O)O[C@H]1[C@H](Oc2ccccc2COC(=O)C2(O)C=CCCC2=O)O[C@H](CO)[C@@H](O)[C@@H]1O (stereo partly drawn) | inactive | –
CS(=O)(=O)c1ccc([C@H](CC2CCCC2)C(=O)Nc2nccs2)cc1 | inactive | –
CCC(C)/C=C(C)/C=C/C1=CC2=C(Cl)C(=O)C(C)(OC(C)=O)C(=O)C2=CN1C(CCC(=O)O)C(=O)O (stereo not drawn) | inactive | –
CCOc1ccc2nc(SCCN3CCOCC3)[nH]c2c1 | inactive | –
CCC(C)C1NC(=O)C2C(C)CCN2C(=O)C(CC(O)CO)OC(=O)CCNC(=O)C(C)N(C)C(=O)C(C(C)C)N(C)C1=O (stereo not drawn) | inactive | –
C[C@@]1(O)[C@H](O)[C@@H](CO)O[C@H]1n1cnc2c(=O)[nH]c(N)nc21 | inactive | –
CC1=CC[C@@]2(C)CC[C@@](O)(C(C)C)[C@@H]2[C@@H](O)C1 | inactive | –
COC1=CC(=O)C[C@@H](C)[C@]12Oc1cc(OC)cc(OC)c1C2=O | inactive | –
C[C@@H]1O[C@@H](O[C@@H]2[C@@H](O)[C@H](O[C@@H]3[C@@H](O)[C@@H](O)[C@H](O[C@H]4[C@H](OC(=O)[C@]56CCC(C)(C)C[C@H]5C5=CCC7[C@@]8(C)C[C@H](O)[C@H](O[C@@H]9O[C@H](C(=O)O)[C@@H](O)[C@H](O)[C@H]9O)[C@@](C)(CO)C8[C@H](O)C[C@@]7(C)[C@]5(C)C[C@H]6O)O[C@@H](CO)[C@@H]4O)O[C@H]3C)OC[C@H]2O)[C@H](O)[C@H](O)[C@H]1O (stereo partly drawn) | – | 4.77% [at 11.2 µM]
CCn1cc(C2=NOC(C(=O)Nc3c(C)n(C)n(-c4ccccc4)c3=O)C2)c(C)n1 (stereo not drawn) | inactive | –
COC(=O)c1cc(Br)cnc1N1CCC(NC2CCCCC2)C(O)C1 (stereo not drawn) | inactive | –
C[C@@H]1O[C@@H](O[C@@H]2[C@@H](O)[C@H](O[C@@H]3[C@@H](O)[C@@H](O)[C@H](O[C@H]4[C@H](OC(=O)[C@]56CCC(C)(C)C[C@H]5C5=CCC7[C@@]8(C)C[C@H](O)[C@H](O[C@@H]9O[C@H](C(=O)O)[C@@H](O)[C@H](O)[C@H]9O)[C@@](C)(CO)C8[C@H](O)C[C@@]7(C)[C@]5(C)CC6)OC[C@H](O)[C@@H]4O)O[C@H]3C)OC[C@H]2O)[C@H](O)[C@H](O)[C@H]1O (stereo partly drawn) | – | 10.8% [at 11.2 µM]
CC1CCC2(NC1)OC1CC3C4CC=C5CC(O[C@@H]6O[C@H](CO)[C@@H](O[C@@H]7O[C@@H](C)[C@H](O)[C@@H](O)[C@H]7O)[C@H](O)[C@H]6O[C@@H]6O[C@@H](C)[C@H](O)[C@@H](O)[C@H]6O)CCC5(C)C4CCC3(C)C1C2C (stereo partly drawn) | inactive | –

Reference: PubChem BioAssay (NCATS)
